Compound activity (PubChem BioAssay)
This is a sample that favours compounds with a hit; in the whole collection about 7.1% have one here.
p53 reactivation: restores transcriptional activity of mutant p53; AID 504706; 320,000 compounds, 0.063% hits; Potency, µM (doses to about 92.2 µM), most hits filed as activators; H1299 p53-A138V BP100-luciferase reporter, luminescence, 24 h; further: nearly all actives have a fitted effect of over 45% in size
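p53-null H1299 cells stably carrying temperature-sensitive p53-A138V and a BP100-luciferase reporter were pinned with compounds (4-point, 1:5 series) and held 24 hrs at 37 deg C. Luminescence was read 10 min after detection reagent.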
MCF10A rerep: inducers of DNA re-replication in MCF 10A breast cells; AID 624296; Potency, µM (titrated, usually from 46.1 µM), most hits filed as activators; MCF 10A DNA re-replication, Hoechst nuclear intensity, 48 h; 350,000 compounds, 2.9% hits; further: nearly all actives have a fitted effect of over 50% in size
SW480 rereplic: DNA re-replication induction in SW480 cells. SW480 DNA re-replication, Hoechst DNA content imaging, 48 h. Potency, µM (series often up to 46.1 µM), most hits filed as activators. 340,000 compounds, 1.8% hits; further: nearly all actives have a fitted effect of over 55% in size
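Treated cells incubate 48 hr (37 C, 5% CO2), are stained 40 min with Hoechst, and nuclear fluorescence is enumerated; a rise in nuclei with high DNA signal marks re-replication.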
ELG1 repair inh: blocks ELG1-dependent DNA repair in HEK293T cells. HEK293T ELG1-luciferase reporter, luminescence, 16 h; DNA damage induced by 5-fluorouridine. Potency, µM (titrated, usually from 46.1 µM), usual class: inhibitors. AID 504467. 330,000 compounds, 2.3% hits; further: nearly all actives have a fitted effect of over 55% in size
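DMSO vehicle served as the neutral condition. Each well held 2,000 cells given 5-fluorouridine plus compound; after 16 hr at 37 °C/5% CO2, ONE-Glo was added and luciferase measured 30 min later.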
ELG1 genotoxic: inducers of genotoxicity in HEK293T ELG1-luciferase cells. 330,000 compounds, 1.3% hits. AID 504466. HEK293T ELG1-luciferase reporter, luminescence, 16 h. Potency, µM (doses to about 46 µM), most hits filed as activators; further: nearly all actives have a fitted effect of over 60% in size
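Screening used a luciferase reporter fused to human ELG1 in HEK293T cells. Luminescence was read on a CCD plate imager after 16 hr exposure and 30 min ONE-Glo incubation.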
A-T KAP1 phos: potential ataxia-telangiectasia treatments restoring KAP-1 phosphorylation. F2112 A-T fibroblasts, KAP-1 phosphorylation AlphaLISA; neocarzinostatin DNA damage 30 min before lysis. Potency, µM (series often up to 57.5 µM), actives largely listed as activators. 320,000 compounds, 0.19% hits. AID 485349; further: nearly all actives have a fitted effect of over 45% in size
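hTERT-immortalized A-T patient fibroblasts (F2112), 500 cells/well in OPTI-MEM, 1% FBS, got compounds for 60 min, then NCS for 30 min at 37C. Lysates were then assayed for phospho-KAP-1 by AlphaLISA (anti-pKAP1 donor, anti-KAP1 acceptor beads), 6 hr at 25C.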
Each line names hits and unclear results; the compound was inactive in the other large screens. The call rests on the fitted dose curve; in most records, active means well fitted curve in the direction sought with a large enough effect; inconclusive means small, poorly fitted or top-dose-only effect, or another doubt; inactive means no such curve, though single readings can be large; an effect the other way counts as inactive or inconclusive.

COc1ccc(S(=O)(=O)Nc2cc(S(=O)(=O)c3ccccc3)c(O)cc2C)cc1	none
CCc1ccc(-c2nc(CS(=O)CC(=O)NC3CC3)c(C)o2)cc1 (stereo not given)	ELG1 repair inh inconclusive
O=C(/C=C/c1cccc(Cl)c1)c1nc2ccccc2[nH]1	MCF10A rerep inconclusive, SW480 rereplic inconclusive, ELG1 repair inh inconclusive
COc1cc(C(=O)O/N=C2\C=CC(=O)C(C)=C2)cc(OC)c1OC	MCF10A rerep inconclusive, SW480 rereplic 5.8µM
O=C(CCC1CCCC1)Nc1cc(C(F)(F)F)ccc1N1CCOCC1	SW480 rereplic 3.7µM, ELG1 repair inh inconclusive
COCCCNC(=O)CSc1c2c(nc3ccc(Cl)cc13)CCCC2	MCF10A rerep 23µM, ELG1 genotoxic inconclusive
CCC(=O)c1ccc(OCC(=O)O)cc1	SW480 rereplic inconclusive
CCCCNS(=O)(=O)c1ccc2nc(SCC(=O)c3ccccc3OC)[nH]c2c1	MCF10A rerep inconclusive, ELG1 repair inh 21µM
CCN(C[C@H]1N[C@@](C)(C(=O)OC)[C@H]2C(=O)N(Cc3ccccc3)C(=O)[C@@H]12)C(=O)C1CCCCC1	SW480 rereplic 1.46µM, A-T KAP1 phos inconclusive
CC/C=C\C/C=C\C/C=C\C/C=C\C/C=C\CCCC(=O)O	none (no result: p53 reactivation, ELG1 repair inh, ELG1 genotoxic, A-T KAP1 phos)
Cc1noc(C)c1COc1ccccc1C(=O)NC(C)c1ccc(Cl)cc1 (stereo not given)	none
COc1cc2c(C#CCCCO)c(-c3ccc(C#N)cc3)oc(=O)c2cc1OC	MCF10A rerep 6.51µM, SW480 rereplic inconclusive
COc1ccc(S(=O)(=O)N(C)CC(=O)NCc2cccnc2)cc1OC	MCF10A rerep 23.1µM
CC(=O)c1cccc(NC(=O)c2ccc(N(C)S(=O)(=O)c3ccc(C)cc3)cc2)c1	ELG1 repair inh 16µM
O=C(CSc1nnc(-c2cccs2)n1C1CC1)NCC1CCCO1 (stereo not given)	none
COc1cccc(CNC(=O)CCn2ccc3cc(S(=O)(=O)N4CCCC4)ccc32)c1	none
Cc1cc[n+]2cc(-c3cccc([N+](=O)[O-])c3)c(-c3cccc([N+](=O)[O-])c3)cc2c1	p53 reactivation inconclusive, SW480 rereplic 2.6µM
Cn1nc(-c2ccccc2)c(CSc2ccccc2)c1Cl	MCF10A rerep 13µM, SW480 rereplic inconclusive
Cn1c2ccccc2c(=O)c2cc(C#CC3(O)CCCCC3)ccc21	MCF10A rerep inconclusive, SW480 rereplic inconclusive, ELG1 repair inh inconclusive, ELG1 genotoxic 0.12µM
O=C(CNCc1ccccc1)Nc1ccc(Oc2ccccc2)cc1	MCF10A rerep inconclusive, SW480 rereplic 18.4µM
CCOC(=O)c1c(NC(=O)CN2CCN(C(=O)c3ccco3)CC2)sc(C(N)=O)c1C	ELG1 repair inh 23.1µM
O=C1OCCN1N1CCOC1=O	none (no result: p53 reactivation, ELG1 repair inh, ELG1 genotoxic, A-T KAP1 phos)
COc1ccc(-c2ccnc(SCC(=O)N3CCN(c4ccccc4)CC3)n2)cc1	none
Nc1cc2nn(-c3ccccc3)nc2cc1Cl	p53 reactivation inconclusive, MCF10A rerep 18.4µM, SW480 rereplic inconclusive, ELG1 repair inh inconclusive
O=C(CSc1ccccc1)NNC(=O)c1ccncc1	ELG1 repair inh inconclusive
CSc1nc2ccc(Nc3nc(N4CCOCC4)nc(N4CCOCC4)n3)cc2s1	MCF10A rerep inconclusive, SW480 rereplic 16µM, ELG1 repair inh 5.2µM
CNC1C(O)C(OC2C(NC(=O)C(O)CN)CC(N)C(OC3OC(CN)C(O)C(O)C3O)C2O)OCC1(C)O (stereo not given)	none (no result: p53 reactivation, ELG1 repair inh, ELG1 genotoxic, A-T KAP1 phos)
CC(C)(C)NC(=O)NC(=O)COc1ccccc1C#N	ELG1 repair inh inconclusive, ELG1 genotoxic 1.3µM (no result: p53 reactivation)
C=CC[C@H](CC(=O)N(CCO)Cc1ccccc1)C(=O)N[C@@H](COC(=O)[C@H](CC=C)CC(=O)OC(C)(C)C)Cc1c[nH]c2ccccc12	MCF10A rerep 23µM, ELG1 repair inh 23µM
Cc1cc(CC(=O)O)c(C)n1-c1ccc(Cl)cc1	none (no result: p53 reactivation, ELG1 repair inh, ELG1 genotoxic, A-T KAP1 phos)
COc1ccc(OC)c(-c2nc(CN3CCN(C(=O)c4ccco4)CC3)c(C)o2)c1	none
C=CCn1c(SCc2csc(C)n2)nc2sc3c(c2c1=O)CCCC3	MCF10A rerep 16.4µM
C[C@H]([C@H](O)c1ccccc1)N(C)C(=O)CN	none
COc1ccc2nc(NC(=O)c3ccco3)sc2c1	ELG1 repair inh inconclusive, ELG1 genotoxic 0.58µM
O=C(CNCc1ccccn1)Nc1cc(S(=O)(=O)N2CCCCC2)ccc1Cl	ELG1 repair inh inconclusive
O=C(Cc1ccccc1)c1nnc(-c2ccccc2)o1	none
O=C(CCCc1ccccc1)NC12CC3CC(CC(C3)C1)C2	ELG1 repair inh inconclusive, ELG1 genotoxic inconclusive (no result: p53 reactivation)
Cc1ccc2nc(N3CCN(C(=O)c4ccccc4F)CC3)c(C#N)cc2c1	MCF10A rerep 11.6µM (no result: p53 reactivation, ELG1 repair inh, ELG1 genotoxic, A-T KAP1 phos)
Cc1c(Cl)cccc1NC(=O)COC(=O)c1c2c(nc3ccccc13)CCN(Cc1ccccc1)C2	MCF10A rerep inconclusive, SW480 rereplic inconclusive, ELG1 repair inh 13µM (no result: A-T KAP1 phos)
COCCNc1nnc(SCC(=O)Nc2cc(-c3ccccc3)nn2-c2ccccc2)s1	ELG1 repair inh 20.6µM
CCN(CC(=O)NCc1cccs1)C(=O)c1ccc(-c2cccc(C(F)(F)F)c2)o1	MCF10A rerep inconclusive, ELG1 repair inh inconclusive
O=C(OCc1nnc(-c2ccccc2)o1)C1CC(=O)N(CCc2ccccc2)C1 (stereo not given)	p53 reactivation inconclusive, ELG1 repair inh inconclusive
COCCCN(C(=O)c1cc(C)oc1C)c1c(N)n(CC(C)C)c(=O)[nH]c1=O	none
O=[N+]([O-])c1cc(S(=O)(=O)N2CCCCCC2)ccc1Cl	MCF10A rerep 16µM, ELG1 repair inh inconclusive
